miR-122 inh: miR-122 suppressors via Renilla sensor increase, primary screen, cell-based, Huh7 psiCHECK-miR122, Renilla luciferase, single point. 48 h. activation, % at 12.5 µM. hit rate 0.14% among 340,000;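 active means mean activation of 30% or more, with every replicate also reaching 30%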;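 further: 0% = median of neutral control wells and 100% = median of positive control wells; higher luciferase signal means stronger suppression of miR-122 activity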
The depositor's hits bear a star. The entries come from a sample that favours hits as a whole.

SMILES	miR-122 inh
CC(C)C(=O)Nc1ccc2c(c1)C(=O)N(C)[C@H]1CC[C@H](CC(=O)NCc3cccc(F)c3)O[C@H]1CO2	-440
CCNC(=O)C[C@H]1CC[C@H]2[C@@H](COc3ccc(NC(=O)c4ccccc4)cc3C(=O)N2C)O1	50*
CCOc1ccc(NC(=S)N(CCCN2CCCC2)Cc2cccn2Cc2ccc(Cl)cc2)cc1	33*
CO[C@H]1CN(C)C(=O)c2ccc(NC(=O)Nc3cccc(F)c3)cc2OC[C@@H](C)N(C)C[C@@H]1C	-2
CC(C)CC#Cc1cnc2c(c1)C(=O)N([C@H](C)CO)C[C@H](C)[C@@H](CN(C)CC1CCOCC1)O2	1
CC(C)CC#Cc1ccc2c(c1)O[C@H](CN(C)C(=O)c1ccccc1)[C@@H](C)CN([C@@H](C)CO)S2(=O)=O	-40
N#Cc1cccc(NC(=O)Nc2cccs2)c1	36*
O=S(=O)(c1ccccc1)N1C[C@H]2[C@@H](c3ccccc31)[C@@H](CO)N2Cc1ccc2c(c1)OCO2	-140
CCCN(C)C[C@H]1Oc2ncc(-c3ccccc3OC)cc2C(=O)N([C@@H](C)CO)C[C@@H]1C	3
CC(=O)N(C)C[C@H]1Oc2cc(C#C[C@@H](C)O)ccc2S(=O)(=O)N([C@H](C)CO)C[C@H]1C	5
C[C@H]1CN([C@@H](C)CO)C(=O)c2cc(-c3ccccc3)cnc2O[C@H]1CN(C)C(=O)c1cccnc1	0
C[C@@H]1CN([C@H](C)CO)S(=O)(=O)c2ccc(C#CC(C)(C)O)cc2O[C@H]1CN(C)C(=O)C1CCC1	3
C[C@H]1CN([C@@H](C)CO)S(=O)(=O)c2ccc(C#Cc3cccnc3)cc2O[C@H]1CN(C)CC1CCOCC1	-4
C[C@@H]1CN([C@H](C)CO)C(=O)c2cc(C#Cc3ccccc3)cnc2O[C@H]1CN(C)C(=O)c1ccccn1	5

Screens: PubChem, Broad Institute
